Results published in PubChem BioAssay AID1159580 (chemical genetic matrix, 2015).
Several values for one entry are separate records, joined by “and”; a condition that tells them apart may be missing. Identical values can stand only once. The whole screen tested about 5,500 compounds, of which about 2,000 (36%) were called active. Inconclusive results (about 18%) are left out. Cut-off read from the data, not from the text of the source: active = normalized growth mostly below about 0.91 (no sharp cut-off); inconclusive = no clear call, values can overlap the other calls; inactive = mostly above about 0.92. Some of the results follow.

Test: chemical genetic growth profiling, strain panel (AID 1159580);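 note: tested at 20 µM; growth read once vehicle control cultures reached saturation at 30 °C; 1 = growth at the plate median or of vehicle wells; lower values mean less growth of the strain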
Details: S. cerevisiae deletion strains, growth OD

Measured: normalized growth

Clc1ccc(CSC(Cn2ccnc2)c2ccc(Cl)cc2Cl)cc1 (stereo not given)
active: locus YAL021C, strain ccr4, hits give low values 0.067 | locus YAL026C, strain drs2, hits give low values 0.0648 | locus YAL030W, strain snc1, hits give low values 0.0596 | locus YBL061C, strain skt5, hits give low values 0.062 | locus YBR009C, strain hhf1, hits give low values 0.0601 | locus YBR021W, strain FUR4, hits give low values 0.0857 | locus YBR023C, strain chs3, hits give low values 0.0649 | locus YBR171W, strain sec66, hits give low values 0.076 | locus YBR229C, strain ROT2, hits give low values 0.0457 | locus YBR231C, strain swc5, hits give low values 0.064 | locus YBR279W, strain paf1, hits give low values 0.064 | locus YCL011C, strain gbp2, hits give low values 0.0611 | locus YCL016C, strain dcc1, hits give low values 0.0681 | locus YCL029C, strain bik1, hits give low values 0.0583 | locus YCL069W, strain vba3, hits give low values 0.0628 | locus YCR088W, strain abp1, hits give low values 0.0629 | locus YDL005C, strain med2, hits give low values 0.0743 | locus YDL035C, strain GPR1, hits give low values 0.0497 | locus YDL040C, strain nat1, hits give low values 0.059 | locus YDL074C, strain BRE1, hits give low values 0.0766 | locus YDL101C, strain DUN1, hits give low values 0.0543 | locus YDL134C, strain PPH21, hits give low values 0.048 | locus YDL185W, strain tfp1, hits give low values 0.0566 | locus YDL192W, strain arf1, hits give low values 0.0601 | locus YDR001C, strain nth1, hits give low values 0.0613 | locus YDR069C, strain doa4, hits give low values 0.0624 | locus YDR101C, strain arx1, hits give low values 0.0606 | locus YDR137W, strain rgp1, hits give low values 0.102 | locus YDR150W, strain NUM1, hits give low values 0.0543 | locus YDR159W, strain sac3, hits give low values 0.0874 | locus YDR162C, strain NBP2, hits give low values 0.0476 | locus YDR195W, strain ref2 0.129 | locus YDR297W, strain sur2, hits give low values 0.0568 | locus YDR318W, strain mcm21, hits give low values 0.0592 | locus YDR334W, strain swr1, hits give low values 0.0638 | locus YDR335W, strain msn5, hits give low values 0.0624 | locus YDR388W, hits give low values 0.0553 | locus YDR392W, strain spt3, hits give low values 0.0838 | locus YDR502C, strain sam2, hits give low values 0.0567 | locus YEL003W, strain gim4, hits give low values 0.054 | locus YEL037C, strain rad23, hits give low values 0.0579 | locus YEL061C, strain CIN8 (second series), hits give low values 0.0613 | locus YEL061C, strain CIN8, hits give low values 0.0475 | locus YER015W, strain faa2, hits give low values 0.0623 | locus YER016W, strain bim1, hits give low values 0.061 | locus YER110C, hits give low values 0.0729 | locus YER111C, strain swi4, hits give low values 0.0739 | locus YER155C, strain BEM2 (second series), hits give low values 0.0999 | locus YER155C, strain BEM2, hits give low values 0.0594 | locus YER167W, strain BCK2, hits give low values 0.0492 | locus YFR010W, strain ubp6, hits give low values 0.0712 | locus YGL078C, strain dbp3, hits give low values 0.0667 | locus YGL086W, strain mad1, hits give low values 0.0535 | locus YGL167C, strain pmr1, hits give low values 0.0756 | locus YGL173C, strain kem1, hits give low values 0.0697 | locus YGL227W, strain vid30, hits give low values 0.065 | locus YGL240W, strain doc1, hits give low values 0.0922 | locus YGL248W, strain PDE1, hits give low values 0.0451 | locus YGL253W, strain hxk2, hits give low values 0.0562 | locus YGR078C, strain PAC10, hits give low values 0.0475 | locus YGR135W, strain pre9, hits give low values 0.0572 | locus YGR229C, strain SMI1, hits give low values 0.0582 | locus YGR252W, strain gcn5, hits give low values 0.112 | locus YHR013C, strain ard1, hits give low values 0.101 | locus YHR027C, strain rpn1, hits give low values 0.0633 | locus YHR030C, strain SLT2, hits give low values 0.0493 and 0.0968 | locus YHR079C, strain IRE1 (second series), hits give low values 0.0556 | locus YHR079C, strain IRE1, hits give low values 0.104 | locus YHR094C, strain hxt1, hits give low values 0.0572 | locus YHR129C, strain ARP1, hits give low values 0.0541 | locus YHR142W, strain chs7, hits give low values 0.0779 | locus YHR200W, strain rpn10, hits give low values 0.0594 | locus YIL066C, strain RNR3, hits give low values 0.047 | locus YIL073C, strain SPO22, hits give low values 0.109 | locus YIL125W, strain kgd1, hits give low values 0.0629 | locus YIR030C, strain dcg1, hits give low values 0.0572 | locus YJL092W, strain hpr5, hits give low values 0.0607 | locus YJL095W, strain BCK1 (second series), hits give low values 0.0571 | locus YJL095W, strain BCK1, hits give low values 0.0582 and 0.0962 | locus YJL115W, strain asf1, hits give low values 0.0715 | locus YJL129C, strain trk1, hits give low values 0.0907 | locus YJL134W, strain LCB3, hits give low values 0.0474 | locus YJL154C, strain vps35, hits give low values 0.0605 | locus YJL164C, strain tpk1, hits give low values 0.0651 | locus YJL166W, strain qcr8, hits give low values 0.0602 | locus YJL168C, strain set2, hits give low values 0.0557 | locus YJL187C, strain SWE1 (second series), hits give low values 0.0452 | locus YJL187C, strain SWE1, hits give low values 0.0595 | locus YJR043C, strain POL32, hits give low values 0.0608 | locus YJR066W, strain TOR1, hits give low values 0.00124
